# Source: PubChem
# This is a sample that favours compounds with a hit; in the whole collection about 3.5% have one here.
# BoNT-F LC inh – BoNT/F light chain protease inhibitors, primary screen, biochemical, flow cytometry, MLPCN library; Multiplex microsphere protease cleavage assay; inhibition, % at 10 µM; 0.22% of 360,000 active; in the data active means inhibition above about 35%, passing the limit was not always enough; inconclusive means no clear call, values can overlap the other calls; further: plate controls were buffer without enzyme for full effect and enzyme alone for no effect
# Autofluor counter – compound fluorescence in toxin protease inhibitor counterscreen; compound autofluorescence counterscreen, microsphere flow cytometry; active compounds read high; fluorescence intensity (concentration not given with the values); 3.1% of 360,000 active; AID 624483; in the data active means fluorescence intensity above about 16000; inconclusive means no clear call, values can overlap the other calls
# BoNT-A LC inh2 – BoNT/A light chain protease inhibitors, primary screen, biochemical, flow cytometry, MLPCN library; inhibition, % at 10 µM; multiplex microsphere protease substrate cleavage; Botulinum neurotoxin type A light chain protease (Clostridium botulinum A str. ATCC 3502); 0.17% of 360,000 active; further: plate controls were buffer without enzyme for full effect and enzyme alone for no effect
# Anthrax LF prot – Bacillus anthracis LF protease inhibitors, primary screen, biochemical, multiplex microsphere, MLPCN library; Lethal factor (Bacillus anthracis), P15917; 0.12% of 360,000 active; inhibition, % at 10 µM; multiplex microsphere protease cleavage assay; further: plate controls were buffer without enzyme for full effect and enzyme alone for no effect
# An asterisk follows results filed as active; u = inconclusive. Unless noted, no stated cut-off is given here; in the data, active means inhibition above about 30%; inconclusive means no clear call, values can overlap the other calls; inactive means below that.
SMILES,BoNT-F LC inh,Autofluor counter,BoNT-A LC inh2,Anthrax LF prot
Cc1cccc(NC(=O)CSc2nnc(-c3ccccc3)n2N)c1,4,20752*,u,1
COc1ccc(OC)c(-c2cnc(OC(C)(C)C)nc2OC(C)(C)C)c1,0,1996,0,-1
O=C(CN1CCN(c2nc(-c3ccc(F)cc3)cs2)CC1)NCc1ccc2c(c1)OCO2,-2,23682*,0,-2
O=C(CSCC(=O)Nc1ccccc1)N/N=C/c1c(O)ccc2ccccc12,-2,23512*,5,6
O=C(NCc1ccc(F)cc1)c1cc(C2CCCCN2C(=O)CCCc2ccccc2)on1 (stereo not drawn),2,3955,0,0
COc1ccc(C(=O)NN2CCCCC2)cc1OC,2,22220*,u,2
CC(C)CCNC(=O)CN(CCN1CCOCC1)C(=O)Cn1nnc(-c2ccc(F)cc2)n1,-1,22983*,-2,-1
CCOc1ccc(N(C)S(=O)(=O)c2ccc(C)c(C(=O)Nc3nnc(C4CC4)s3)c2)cc1,-3,8626,-1,-4
CCOc1ccc(-c2nn(-c3ccccc3)cc2/C=C2\SC(=S)N(Cc3ccco3)C2=O)cc1,6,2009,37*,14
Cc1nc2ccccc2c(=O)n1NC(=O)C1CCCCC1,-4,6471,0,-2
O=S(=O)(Nc1ccc(S(=O)(=O)Nc2nccs2)cc1)c1ccc2c(c1)OCCO2,-5,16416*,-1,-2
CCCCC1CCC(C(=O)Nc2ccc(S(=O)(=O)Nc3nccs3)cc2)CC1 (stereo not drawn),-4,24211*,u,-2
COc1ccccc1CN1CCc2c([nH]c3ccccc23)C1,-18,6280,-3,8
O=C(CCc1ccc(S(=O)(=O)NCCc2ccccc2)cc1)N1CCN(Cc2ccc3c(c2)OCO3)CC1,0,21187*,1,-5
Cn1cccc1/C=C1\SC(=Nc2ccccc2)NC1=O,36*,3910,2,13
CC(=O)NC1(C(F)(F)F)N=C2SCCN2C1=O (stereo not drawn),-9,22076*,u,-1
Cc1ccc2nc(-c3cccc(NC(=O)c4ccc5c(c4)OCCO5)c3)oc2c1,-4,21708*,u,-5
O=C(CN1C(=O)COc2ccccc21)N1CCc2ccccc21,20,3695,0,4
CN(C)CCCn1c(-c2ccccc2)nc(=S)c2c1CCCC2,-32,19594*,u,-14
COc1ccc(CNCC(O)(c2ccccc2)c2ccc(F)cc2)cc1 (stereo not drawn),0,4049,0,2
CCOc1ccc(NC(=O)COC(=O)C2COc3ccccc3O2)cc1 (stereo not drawn),1,3833,0,-3
CC(C)OC(=O)c1nn2c(C(F)(F)F)cc(-c3ccc(Br)o3)nc2c1Br,10,20340*,9,1
COc1ccc(NC(=O)COc2cc(C)cc(C)c2)cc1S(=O)(=O)N1CCCCC1,-13,8284,-10,-2
CCCn1c(NC(=O)c2cccc(S(=O)(=O)N3CCCC3)c2)nc2ccccc21,-5,16663*,-1,-3
O=C(COc1ccc([N+](=O)[O-])cc1)Nc1cccc2nsnc12,2,u,-1,0
SMILES,BoNT-F LC inh,Autofluor counter,BoNT-A LC inh2,Anthrax LF prot
Cc1cc2cc(C)c3nnc(SCC(=O)Nc4ccc(S(=O)(=O)N5CCCCC5C)cc4)n3c2cc1C (stereo not drawn),0,2154,0,-2
O=C(Cn1c(=O)[nH]c2ccsc2c1=O)NC1CCCCCC1,-1,23444*,u,-4
CCn1c(NCc2ccco2)nc2c1c(=O)n(C)c(=O)n2C,-2,21102*,-1,1
COC(=O)c1cc(OC)c(OC)cc1NC(=S)N1CCCCC1,8,20422*,5,2
COc1ccc(NC(=O)c2oc3ccccc3c2NC(=O)c2ccco2)cc1,-8,21689*,-5,0
COc1ccc(OCC(=O)Nc2ccccc2OC)cc1,-14,8411,-2,-4
COC(=O)COc1ccc(S(=O)(=O)Nc2ccc3c(c2)OCCO3)cc1Cl,5,20964*,5,-4
COc1cc2c(cc1OC)C(=O)CCC2,-17,3962,0,-9
COc1ccc(N2CCN(C(c3cc4cc(C)ccc4[nH]c3=O)c3nnnn3Cc3ccccc3)CC2)cc1 (stereo not drawn),-2,20480*,0,-3
COc1ccccc1C(CNC(=O)C1CC(=O)N(Cc2ccccc2)C1)N1CCCC1 (stereo not drawn),8,12905,-2,12
CC(=O)Nc1cccc(OCC(=O)NS(=O)(=O)c2ccc(C)cc2)c1,-3,23647*,-2,-10
Cc1ccccc1N(CC(=O)NC1CCCC1)C(=O)CS(=O)CC(=O)Nc1ccc2c(c1)OCO2 (stereo not drawn),2,20092*,2,1
CN(CCCNC(=O)C1CCC(=O)N1Cc1ccc(F)cc1)c1ccccc1 (stereo not drawn),11,4957,13,22
COc1ccc(NC(=O)CSc2nc3ccccc3c(=O)n2CCC(=O)N2CCCCC2)cc1,-1,21679*,0,1
Cc1c(NC(=O)CSc2ccc(Cl)cc2)c(=O)n(-c2ccccc2)n1C,-4,4554,0,6
c1ccc2c(COn3nnc4ccccc43)cccc2c1,0,21859*,2,1
CS(=O)(=O)N1CCC(C(=O)Nc2cccc(C(F)(F)F)c2)CC1,-29,5053,-2,4
COc1cccc(C(=O)NCc2ccc(N3CCN(C(=O)OC(C)(C)C)CC3)cc2)c1,2,20260*,1,-1
COC(=O)C1C(c2ccccc2)C(C(=O)OCc2ccco2)C1c1ccccc1 (stereo not drawn),7,20681*,6,-7
O=C(NC(=S)Nc1ccc(CN2CCOCC2)cc1)c1ccc(-c2cccc(Cl)c2)o1,4,5228,0,-6
CC(C)(Oc1ccc(Cl)cc1)C(=O)NNC(=O)c1ccc(Br)o1,7,4991,4,-1
COc1cccc(NC(=O)c2cncs2)c1,u,3927,1,-3
O=C(O)c1ccccc1NCN1C(=O)C2CC=C(Cl)CC2C1=O (stereo not drawn),-4,24033*,-4,-4
CCCCCC(=O)Nc1cc(N(C)C)nc2ccccc12,9,17328*,6,-14
OCCCn1c(-c2ccccc2)nc(=S)c2c1CCCC2,2,21784*,u,1
SMILES,BoNT-F LC inh,Autofluor counter,BoNT-A LC inh2,Anthrax LF prot
Clc1ccc(N2COC3c4cccc5cccc(c45)C32)cc1 (stereo not drawn),-2,22405*,0,-1
Cn1ccnc1SCC(=O)c1c(N)n(C)c(=O)n(C)c1=O,1,3313,0,-5
Cc1ccccc1Nc1nn2c(=O)c3ccccc3nc2s1,-2,23125*,0,0
COc1ccc(OC)c(NC(=S)N2CCC(C(O)(c3ccccc3)c3ccccc3)CC2)c1,-2,2040,0,-3
CCn1c(CNC(=O)c2cccs2)nnc1SCC(=O)Nc1cc(Cl)ccc1C,10,21203*,u,-2
CC1(C(=O)NC2CCCC2)CCC(=O)N1CCc1c[nH]c2ccccc12 (stereo not drawn),-14,4337,0,2
